Experimental data from PubChem BioAssay (NCATS).
Inconclusive results are not listed. Activity calls are given as the source filed them. Unless noted, the call rests on the fitted dose curve; in most records, active means well fitted curve in the direction sought with a large enough effect; inconclusive means small, poorly fitted or top-dose-only effect, or another doubt; inactive means no such curve, though single readings can be large; an effect the other way counts as inactive or inconclusive.

What was measured:
[1] = Cell Viability - Jurkat (AID 426;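 active means dose-dependent loss of cell ATP signal giving a full or clear fitted curve, ranked by lower potency value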; further: potency means the concentration at half of the fitted maximal effect); settings: qHTS
Outline: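 Seed 5000 Jurkat E6-1 cells/well; add compound; incubate 40 hr at 37 °C; add CellTiter-Glo; wait 20 min at room temperature; read luminescence. Fit concentration-response with Hill equation for AC50.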

[2] = Cell Viability - Hek293 (AID 427;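 active means compounds whose dose-response curve shows a full or clear partial loss of cell viability, called from curve shape rather than a numeric limit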;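 further: potency means the concentration at half of the fitted maximal effect; cells exposed to compound for 40 hours at 37 °C before reading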); settings: qHTS
Outline: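 qHTS, human embryonic kidney (adenovirus-transformed) cells; 40 hr cpd, 37 °C; CellTiter-Glo ATP luminescence. Norm: DMSO = 0, 100 uM tamoxifen = 100% inhibition. Hill-fit AC50.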

[3] = Cell Viability - HepG2 (AID 433; calls by dose curve;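 further: potency means the concentration at half of the fitted maximal effect; potency for ATP loss meaning cytotoxicity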); settings: qHTS
Outline: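 HepG2 cells, 1500 per well, treated 40 hr at 37 °C in complete medium; viability from intracellular ATP by CellTiter-Glo luminescence. Normalized to DMSO and 100 uM tamoxifen; AC50 from Hill fit of qHTS concentration-response.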

[4] = Cell Viability - MRC5 (AID 434; calls by dose curve;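 further: potency means the concentration at half of the fitted maximal effect; potency reflects cytotoxicity seen as loss of intracellular ATP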); settings: MRC5 lung fibroblast viability, qHTS
Outline: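 qHTS cytotoxicity in human lung fibroblast MRC5 cells; 40 hr treatment, 37 °C; cellular ATP by luciferase luminescence; DMSO = 0%, 100 uM tamoxifen = 100% inhibition; Hill-fit AC50.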

[5] = Cell Viability - N2a (AID 540); settings: N2a mouse neuroblastoma cell viability; at 92.2 µM (top of the series);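 further: plate controls were DMSO alone for no effect and tamoxifen control for full effect; nearly all actives have a fitted effect of over 45% in size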
Outline: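 First, 1500 N2a cells per well incubate 5 hr at 37 °C; next, compounds are added and incubated 40 hr at 37 °C; finally CellTiter-Glo is added and luminescence read after 20 min, with AC50 derived by Hill modeling.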

[6] = Cell Viability - NIH 3T3 (AID 541); settings: NIH 3T3 cell viability, qHTS; activity change, negative = cytotoxicity: at 92.2 µM (top of the series);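 further: plate controls were DMSO alone for no effect and tamoxifen positive control for full effect; nearly all actives have a fitted effect of over 25% in size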
Outline: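 AC50 values reflect concentration-dependent loss of intracellular ATP in NIH 3T3 cells after 40 hr treatment in complete culture medium, quantified by luciferase-based luminescence.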

[7] = Cell Viability - HUV-EC-C (AID 542); further: on the % scale 0 is the no-effect control and ±100 the full control effect; nearly all actives have a fitted effect of over 35% in size
Outline: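 Decrease in cellular ATP, quantified by luciferase luminescence, reflects toxicity in normal human vascular endothelial HUV-EC-C cells given compound for 40 hr in complete culture medium. Values are AC50s from concentration-response curves.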

[8] = Cell Viability - H-4-II-E (AID 543); further: on the % scale 0 is the no-effect control and ±100 the full control effect; nearly all actives have a fitted effect of over 35% in size
Outline: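 Here, cytotoxicity is measured in the rat hepatoma line H-4-II-E as loss of intracellular ATP after 40 hr compound treatment, detected by luciferase luminescence.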

[9] = Cell Viability - SH-SY5Y (AID 544); settings: SH-SY5Y neuroblastoma cell viability; viability change, negative = cytotoxic: at 92.2 µM (top of the series); further: nearly all actives have a fitted effect of over 55% in size
Outline: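 Cytotoxicity is scored as a concentration-dependent fall in intracellular ATP in human SH-SY5Y cells treated 40 hr in complete culture medium. Potency is expressed as AC50 from a Hill equation fit.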

[10] = Cell Viability - Renal Proximal Tubule (AID 545); settings: renal proximal tubule cells viability; at 91.7 µM (top of the series), primary cells of rat origin unless noted; further: nearly all actives have a fitted effect of over 40% in size
Outline: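 Rat renal proximal tubule primary cells, 1000/well, exposed to compounds for 40 hr at 37 °C in complete medium; cellular ATP read by CellTiter-Glo luminescence. AC50 from concentration-response fitted with standard Hill equation.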

[11] = Cell Viability - Mesenchymal (AID 546);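 further: cells exposed to compound for 40 hours before reading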
Outline: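 AC50 values reflect the drop in intracellular ATP in a human kidney mesenchymal line derived from normal glomeruli. Treatment lasts 40 hr at 37 °C in complete medium, and the signal comes from CellTiter-Glo luminescence.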

[12] = Cellular Toxicity (caspase-3) HepG2 (AID 654);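 further: cells exposed to compound for 16 hours before reading; 0% = DMSO alone and 100% = caspase signal from 100 µM tamoxifen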
Outline: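 qHTS, HepG2, 1500 cells/well, complete medium; cpd 16 h 37 °C; Caspase-Glo 3/7, 20 min RT; lum. Norm: DMSO vs 100 uM tamoxifen; AC50 Hill fit.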

[13] = Cellular Toxicity (caspase-3) Jurkat (AID 655); settings: Jurkat caspase-3 activation, luminescence, DMSO = 0%, tamoxifen = 100%; at 92.2 µM (top of the series);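 further: cells exposed to compound for 16 h at 37 °C before reading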
Outline: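 Jurkat cells (5000/well) in complete medium exposed 16 h at 37 C; caspase-3/7 activity read by Caspase-Glo luminescence after 20 min at room temperature. Normalized to DMSO and 100 uM tamoxifen; AC50 from Hill fits.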

[14] = Cellular Toxicity (caspase-3) HUV-EC-C (AID 656)
Outline: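 HUV-EC-C cells (1000/well) in complete medium, compound-treated 16 h at 37 °C; caspase-3/7 activity read by Caspase-Glo 3/7 luminescence. Normalized to DMSO (basal) and 100 uM tamoxifen (100%); AC50 from Hill-equation concentration-response fits.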

[15] = Cellular Toxicity (caspase-3) SHSY5Y (AID 657)
Outline: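 SH-SY5Y human neuroblastoma cells, 1500/well, exposed to compound for 16 hours at 37 °C in complete medium. Caspase-3/7 activity read by Caspase-Glo luminescence after 1 hr at room temperature, normalized to DMSO and 10 uM staurosporine; AC50 from Hill fit.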

[16] = Cellular Toxicity (caspase-3) BJ (AID 658)
Outline: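 Readout: Caspase-Glo 3/7 luminescence increase in BJ cells after 16 hr treatment at 37 °C. Staurosporine and tamoxifen served as positive controls; AC50 values came from Hill modelling of data normalized to DMSO and 10 uM staurosporine.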

[17] = Cellular Toxicity (caspase-3) MRC-5 (AID 659)
Outline: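 Concentration-dependent caspase 3/7 activation is measured in human normal lung fibroblasts (MRC-5) following 16-hour treatment. AC50 values come from standard Hill-equation modeling of luminescence normalized to DMSO and 10 uM staurosporine.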

[18] = Cellular Toxicity (caspase-3) SK-N-SH (AID 661)
Outline: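 Caspase 3/7 activation is measured as a luminescence increase from aminoluciferin released by substrate cleavage in SK-N-SH cells after 16 hr compound treatment; values are AC50 from concentration-response curves.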

[19] = Cellular Toxicity (caspase-3) H-4-II-E (AID 663);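 further: cells exposed to compound for 16 hr before readout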
Outline: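 Apoptosis induction is scored as increased luminescence from caspase 3/7 substrate cleavage in rat hepatoma H-4-II-E cells exposed to compound for 16 hr. Activity is scaled between DMSO and 100 uM tamoxifen.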

[20] = Cellular Toxicity (caspase-3) Hek293 (AID 664);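 further: cells exposed to compound for 16 h at 37 °C before readout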
Outline: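 Activation of caspase-3/7 is measured as increased luminescence from cleaved peptide-aminoluciferin substrate in HEK293 cells treated 16 hours at 37 °C. AC50 values come from Hill-equation fits of concentration-response data.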

[21] = Cellular Toxicity (caspase-3) N2a (AID 665); settings: N2a cells, luminescence, normalized: DMSO 0%, 10 µM staurosporine 100%; at 92.2 µM (top of the series);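 further: compound exposure lasted 16 h at 37 °C before readout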
Outline: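 Plated mouse neuroblastoma N2a cells received titrated compounds for 16 h in complete medium. Caspase activity was then detected with a peptide-aminoluciferin luminescent reagent.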

[22] = Cellular Toxicity (caspase-3) NIH 3T3 (AID 666);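 further: caspase signal read after 16 h compound exposure; 0% = DMSO basal and 100% = 100 µM tamoxifen stimulation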
Outline: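 Concentration-response qHTS in NIH 3T3 mouse fibroblasts scores caspase-3/7 activation as rising luminescence after 16 hr compound exposure. Signals are scaled between DMSO-only and 100 uM tamoxifen.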

[23] = Cellular Toxicity (caspase-3) Renal Proximal Tubule (AID 667); settings: renal proximal tubule cells; at 91.7 µM (top of the series), primary cells freshly taken from rat, solvent-only wells 0%, staurosporine 100% unless noted;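 further: cells exposed to compound for 16 hours at 37 °C before detection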
Outline: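 Freshly isolated primary rat kidney proximal tubule cells, 1000/well, treated 16 hr at 37 °C, then Caspase-Glo 3/7 luminescence after 1 hr. Normalized to DMSO and 10 uM staurosporine; AC50 from Hill fit.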

[24] = target: Cytochrome P450 3A4 (Homo sapiens) (UniProt P08684); assay: qHTS Assay for Inhibitors and Substrates of Cytochrome P450 3A4 (AID 884); further: on the % scale 0 is the no-effect control and ±100 the full control effect; nearly all actives have a fitted effect of over 50% in size
Outline: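 20 nM human CYP3A4 with 25 uM Luciferin-PPXE (at KM) in 200 mM KPO4, preincubated 10 min with compound; NADPH regeneration started a 60 min RT reaction. Luciferin detected by luminescence, normalized to 57 uM ketoconazole as full inhibition.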

[25] = Confirmation and Secondary Assay for Modulators of Hemoglobin Beta Chain Splicing at IVS2 654 locus (AID 910);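 further: HeLa cells stably carrying EGFP split by mutant beta-globin IVS2-654 intron; per-well total GFP intensity by laser scanning cytometry after 2-day treatment; % of control where 0% means no effect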
Outline: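 Readout: per-well total peak green fluorescence (488 nm ex, 500–520 nm em) from objects 5–250 µm, reflecting correct splicing of an EGFP-654 reporter. Compounds were applied for 2 days at 37 °C to overnight-plated HeLa EGFP-654 cells; controls were DMSO and 500 nM IVS2-654 PNA.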

[26] = Cell Viability - LYMP2-001 (AID 921);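 further: 0% = DMSO only and full inhibition = tetraoctylammonium bromide control wells; nearly all actives have a fitted effect of over 70% in size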
Outline: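 Human lymphoblastoid LYMP2-001 cells, 2500 per well, in complete medium, treated 24 h at 37 C. Viability from cellular ATP by CellTiter-Glo luminescence; AC50 from Hill-equation fits of qHTS concentration-response.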

[27] = Confirmation and Secondary Assay for Modulators of Hemoglobin Beta Chain Splicing at IVS2 705 locus (AID 930);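 further: HeLa cells stably expressing the EGFP-705 splicing reporter; GFP fluorescence per well restored by corrected splicing of the IVS2-705 intron in EGFP; % of control where 0% means no effect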
Outline: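 Secondary splice-site specificity test uses HeLa expressing CMV-driven EGFP interrupted by IVS2-705; cells were treated 2 days at 37C with 500 nM antisense PNA as positive control.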

[28] = MultiTox-Fluor Cytotoxicity Assay - LYMP1-001 - Dead Cells (AID 946)
Outline: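 Seed 2500 LYMP1-001 cells/well, incubate 5 hr at 37 C; add compound, 16 hr at 37 C; add MultiTox-Fluor reagent, 60 min RT; read dead-cell fluorescence Ex/Em=485/520. Normalize to DMSO and 15 uM tetraoctylammonium bromide.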

[29] = MultiTox-Fluor Cytotoxicity Assay - LYMP1-001 - Live Cells (AID 947);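 further: 0% = DMSO only and full inhibition = tetraoctylammonium bromide control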
[30] = Cell Viability - LYMP1-002 - Assay at 16 hr (AID 948);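 further: 0% = DMSO alone and full effect = 92 µM tetraoctylammonium bromide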
Outline: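 LYMP1-002 human lymphoblastoid cells, 2500/well, were treated with compounds for 16 hr at 37 C in complete medium. Viability was read as intracellular ATP by CellTiter-Glo luminescence, and AC50 was derived from a Hill fit to concentration-response data.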

[31] = MultiTox-Fluor Cytotoxicity Assay - LYMP1-002 - Live Cells (AID 955); further: on the % scale 0 is the no-effect control and ±100 the full control effect
Outline: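 Cytotoxicity in the human lymphoblastoid line LYMP1-002 is measured as loss of live-cell protease activity after 16 h treatment in complete culture medium. AC50 is derived from Hill-equation fits of qHTS concentration-response data.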

[32] = MultiTox-Fluor Cytotoxicity Assay - LYMP1-002 - Dead Cells (AID 960); further: nearly all actives have a fitted effect of over 60% in size
Outline: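 Acute cytotoxicity in a human lymphoblastoid line is scored as rising dead-cell protease signal after 16 hr exposure at 37 C, measured fluorometrically (485/520).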

[33] = MultiTox-Fluor Cytotoxicity Assay - LYMP1-003 - Dead Cells (AID 961); further: nearly all actives have a fitted effect of over 70% in size
Outline: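 LYMP1-003 lymphoblastoid, 2500 cells/well, 5 hr settle then 16 hr cpd at 37 C; MultiTox-Fluor reagent 60 min RT; Ex/Em 485/520 dead-cell signal; norm. DMSO = 0%, 15 uM tetraoctylammonium bromide = 100%; Hill AC50.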

[34] = Cell Viability - LYMP1-003 - Assay at 40 hr (AID 964); further: on the % scale 0 is the no-effect control and ±100 the full control effect; nearly all actives have a fitted effect of over 60% in size
Outline: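 This qHTS cytotoxicity screen treats human lymphoblastoid cells (LYMP1-003) with compounds for 40 hr and quantifies cellular ATP via luciferase luminescence.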

[35] = Cell Viability - LYMP2-003 (AID 965);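 further: cells exposed to compounds for 24 h before reading; 0% = DMSO only and full effect = 92 µM tetraoctylammonium bromide; nearly all actives have a fitted effect of over 50% in size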
Outline: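 Human lymphoblastoid LYMP2-003 cells, 2500/well, exposed to compounds for 24 h at 37 C in complete medium. Viability read as intracellular ATP by CellTiter-Glo luminescence; AC50 from Hill-equation fits of qHTS concentration-response data.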

[36] = Cell Viability - LYMP2-004 (AID 966);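 further: plate controls were DMSO only for no effect and tetraoctylammonium bromide control for full effect; nearly all actives have a fitted effect of over 65% in size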
Outline: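 Acute toxicity is scored as a concentration-dependent drop in intracellular ATP, quantified by luciferase luminescence, in human lymphoblastoid cells exposed to compound for 24 hr. AC50 derives from Hill-equation modelling.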

[37] = Cell Viability - LYMP2-005 (AID 967);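 further: plate controls were DMSO only for no effect and 92 µM tetraoctylammonium bromide control for full effect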
Outline: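 Human lymphoblastoid LYMP2-005 cells, 2,500 per well in complete medium, rested 5 h at 37C then compound-treated 24 h at 37C. Intracellular ATP read by CellTiter-Glo luminescence after 30 min at room temperature; AC50 from Hill-equation fits of concentration-response data.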

[38] = Cell Viability - LYMP2-009 (AID 968);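 further: 0% = DMSO alone and the full-kill end = tetraoctylammonium bromide at 92 µM; nearly all actives have a fitted effect of over 55% in size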
[39] = Cell Viability - LYMP2-011 (AID 969);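 further: 0% = DMSO only and full inhibition = 92 µM tetraoctylammonium bromide; nearly all actives have a fitted effect of over 60% in size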
Outline: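 Acute toxicity is scored as a concentration-dependent drop in intracellular ATP of a human lymphoblastoid line after 24 hr treatment. Values are AC50s modeled with the Hill equation.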

[40] = Cell Viability - LYMP2-013 (AID 970);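 further: 0% = DMSO only and full inhibition = tetraoctylammonium bromide control; nearly all actives have a fitted effect of over 55% in size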
Outline: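 Acute toxicity was measured in human lymphoblastoid cells (2500/well) exposed to compound titrations for 24 hr, with ATP luminescence (CellTiter-Glo) as read-out and AC50 fitted by Hill equation.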

[41] = Cell Viability - LYMP2-017 (AID 972)
Outline: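 Steps: plate 2500 lymphoblastoid cells per well; incubate 5 hr at 37 C; add compound across a concentration series and incubate 24 hr at 37 C; add CellTiter-Glo and read luminescence after 30 min at room temperature; fit Hill curves for AC50.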

[42] = Cell Viability - LYMP2-019 (AID 973)
Outline: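 Cells plated at 2500/well and allowed 5 hr at 37 C before compound addition. After 24 hr incubation, CellTiter-Glo reagent was added, plates sat 30 min at room temperature, and luminescence was recorded.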

[43] = Cell Viability - LYMP2-021 (AID 974)
Outline: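 Concentration-response cytotoxicity in a human lymphoblastoid line: 24 hr treatment at 37 C in complete culture medium, tetraoctylammonium bromide as positive control, luminescent ATP quantitation as viability measure.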

[44] = Cell Viability - LYMP2-023 (AID 975)
Outline: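 Concentration-dependent drop in intracellular ATP measures acute cytotoxicity in a human lymphoblastoid line treated for 24 hours in complete culture medium. AC50 values are taken from Hill-equation fits of qHTS data.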

Chain of Cytochrome P450 3A4 (Homo sapiens) (P08684 whole entry, looked up): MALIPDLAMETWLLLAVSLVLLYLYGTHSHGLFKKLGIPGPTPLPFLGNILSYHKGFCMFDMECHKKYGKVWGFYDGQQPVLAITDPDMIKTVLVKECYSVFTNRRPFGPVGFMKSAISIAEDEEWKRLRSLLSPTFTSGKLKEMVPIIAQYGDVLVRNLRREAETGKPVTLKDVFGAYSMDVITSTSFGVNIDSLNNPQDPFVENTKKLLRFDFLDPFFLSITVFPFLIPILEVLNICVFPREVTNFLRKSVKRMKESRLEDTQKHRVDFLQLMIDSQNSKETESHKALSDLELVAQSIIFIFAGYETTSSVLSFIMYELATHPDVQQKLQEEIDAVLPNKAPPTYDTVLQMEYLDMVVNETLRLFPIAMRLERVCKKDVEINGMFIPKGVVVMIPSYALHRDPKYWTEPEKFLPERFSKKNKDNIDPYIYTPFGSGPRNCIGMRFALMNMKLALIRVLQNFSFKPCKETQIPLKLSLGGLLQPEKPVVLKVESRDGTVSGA

CCCCOC(=O)c1ccccc1C(=O)OCCCC
inactive: Potency [1] > 92 µM | Potency [2] > 92 µM | Potency [3] > 92 µM | Potency [4] > 92 µM | activity change, negative = cytotoxicity [5] -7.34% | activity change, negative = cytotoxicity [6] -3.85% | Potency [7] | Potency [8] | Potency [9] | activity change, negative = cytotoxicity [10] 1.09% [at 91.7 µM] | outcome [11] | outcome [12] | caspase-3 activation [13] -1.56% | outcome [14] | outcome [15] | outcome [16] | outcome [17] | outcome [18] | outcome [19] | outcome [20] | caspase-3 activation [21] -1.36% | outcome [22] | caspase-3 activation [23] -0.0975% [at 91.7 µM] | Potency [24] | Potency [25] | Potency [26] | Potency [27] | Potency [28] | Potency [29] | Potency [30] | outcome [31] | Potency [32] | Potency [33] | Potency [34] | Potency [35] | Potency [36] | Potency [37] | Potency [38] | Potency [39] | Potency [40] | Potency [41] | Potency [42] | Potency [43] | Potency [44]
